DT40 TDP1 CPT: qHTS for Inhibitors of human tyrosyl-DNA phosphodiesterase 1 (TDP1): qHTS in cells in presence of CPT | chicken DT40 Tdp1-/-;hTDP1 cells + 20 nM CPT, ATP luminescence, 48 h | Potency, µM (highest dose often 46.2 µM), usual class: inhibitors | 12% of 420,000 active; also: nearly all actives have a fitted effect of over 55% in size
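Chicken DT40 Tdp1-/- cells complemented with human TDP1, 400 cells/well, exposed to compounds plus 20 nM camptothecin for at least 48 h at 37 C; viability read as ATP content by CellTiter-Glo luminescence.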
DT40 TDP1 no CPT: qHTS for Inhibitors of human tyrosyl-DNA phosphodiesterase 1 (TDP1): qHTS in cells in absence of CPT; AID 686978, 2013; Potency, µM (doses to about 46.2 µM), hits mostly inhibitors; 15% of 420,000 active; DT40 Tdp1-/- hTDP1 cells, no CPT, ATP luminescence, 48 h; also: nearly all actives have a fitted effect of over 55% in size
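Compound effects on proliferation are scored in DT40 Tdp1-/-;hTDP1 cells in the absence of CPT. ATP levels (CellTiter-Glo luminescence) are recorded after a ≥48 hr, 37 °C incubation.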
IL-1B inflam inh: qHTS for Inhibitors of Inflammasome Signaling: IL-1-beta AlphaLISA Primary Screen; THP-1 LPS/ATP IL-1B secretion, AlphaLISA, 16 h; hits give low values; activity change, % at 57.5 µM; 4.7% of 360,000 active; in the data active = activity change below about -50%; inconclusive = mostly about -30% to -49%
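Secreted IL-1B measured by AlphaLISA bead assay after 16 h compound exposure of THP-1 cells; compounds (final up to 57.5 uM) added 1 h before LPS (250 ng/mL) and ATP (1.25 mM) stimulation; lower signal means less secretion.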
HT1080 IDH1KD tx: qHTS for induction of synthetic lethality in tumor cells producing 2HG: qHTS for the HT-1080-IDH1KD cell line | Potency, µM (series often up to 46.1 µM), hits mostly cytotoxic | HT-1080 IDH1 knockdown viability, ATP luminescence, 48 h | 2% of 360,000 active | AID 686971, 2013
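In this qHTS, HT-1080 cells depleted of IDH1 are exposed for 48 h at 37 °C to compound titrations. Toxicity is scored from CellTiter-Glo luminescence, with DMSO as full viability and medium alone as none.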
HT1080-NT tox: qHTS for induction of synthetic lethality in tumor cells producing 2HG: qHTS for the HT-1080-NT fibrosarcoma cell line. HT-1080-NT fibrosarcoma viability, CellTiter-Glo ATP luminescence, 48 h. Potency, µM (highest dose often 46.1 µM), usual class: cytotoxic. 1.6% of 360,000 active. AID 686970, 2013;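 also: NT is the 2HG producing partner of a matched IDH1 knockdown line; nearly all actives have a fitted effect of over 55% in size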
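Read-out is CellTiter-Glo luminescence after 10 minutes at room temperature, following 48 hours' compound treatment of HT-1080-NT cells (750 cells/well, RPMI, 5% FBS, 37 degrees C).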
Hits are given with their value; - = inactive; ? = inconclusive; . = no result shown; ! = not active in a repeat; [ ] = remark or other dose. Shown are actives, neighbours in structure and some others; about 19% of the full set was active somewhere. Unless noted, calls follow the shape of the dose curve; as a rule, active = well fitted curve in the direction sought with a large enough effect; inconclusive = small, poorly fitted or top-dose-only effect, or another doubt; inactive = no such curve, though single readings can be large; an effect the other way counts as inactive or inconclusive.

SMILES	DT40 TDP1 CPT	DT40 TDP1 no CPT	IL-1B inflam inh	HT1080 IDH1KD tx	HT1080-NT tox
COc1ccc(Oc2coc3cc(OC(=O)N4CCOCC4)ccc3c2=O)cc1	16µM	?	-	-	-
CC(O)c1nc2ccccc2n1CCCc1ccccc1 (centres undefined)	18µM	-	-	-	-
COc1ccccc1NC(=O)Cc1nn(C)c(=O)c2ccccc12	16µM	8.2µM	-	-	-
COc1ccc(CN2CCNC(=O)C2CC(=O)N(C)Cc2nccn2C)cc1OC (centres undefined)	-	?	-	-	-
CC1(C)C(O)=C(c2nc3ccccc3[nH]2)C(=N)N1c1ccccc1	?	?	-	?	?
COc1ccc(C2c3cc(OC)c(OC)cc3CCN2C(=O)c2ccccc2Br)cc1OC (centres undefined)	-	?	?	-	-
Cn1c(=O)c2c(nc(Sc3ncccn3)n2Cc2ccccc2Cl)n(C)c1=O	?	?	-	-	-
Nc1nc2nc(-c3ccccc3)cc(C(F)(F)F)c2s1	?	?	-73	?	-
COc1ccc(-c2coc3c(CN4CCCCC4C)c(O)ccc3c2=O)cc1 (centres undefined)	6.5µM	18µM	-	-	-
CCCSc1ccc([C@@H]2[C@@H]3C(=O)N(C)C(=O)[C@@H]3[C@]3(C(=O)OC)CCCCN23)cc1OC	?	23µM	-	-	-
CNc1cccnc1C=NNC(N)=S	1.2µM	0.92µM	-	?	-
COc1cccc(CNC(=O)[C@@H]2CCCN2C(=O)[C@@H]2CCCN2C(=O)c2ccc(Cl)cc2)c1	?	?	-	-	-
CCN(CC)S(=O)(=O)c1cccc(C(=O)N/N=C(\C)c2ccc(O)cc2O)c1	4.61µM	6.51µM	-	1.46µM	?
O=C(Nc1ccccc1)c1ccc2ccccc2n1	?	-	-	-	-
COC(=O)c1c(NC(=O)Cc2cccs2)sc2c1CCC(C)C2 (centres undefined)	?	?	-83.4	-	-
CCOC(=O)C1=C(C)NC(=S)NC1c1ccc(OCC(=O)N2CCCCCC2)cc1 (centres undefined)	?	-	-	-	-
CCCCCC1C(=O)CCC1CC(=O)OC (centres undefined)	-	-	-	-	-
C=CCN(C(=O)CCC(=O)Nc1cc(C)on1)C(C(=O)NC(C)(C)CC)c1cccc(OC)c1OC (centres undefined)	-	-	-	-	-
CCOc1ccc(/C=C/C(=O)NCCc2ccc(OC)c(OC)c2)cc1	?	23.1µM	-	-	-
CC(C)C(N)c1csc(Nc2ccc(C(F)(F)F)cn2)n1 (centres undefined)	21µM	?	-	?	?
O=C(COC(=O)/C=C/c1ccc2c(c1)OCO2)NCc1ccc(F)cc1	23µM	21µM	-	?	?
COc1cccc(NC(=O)CN(C)C(=O)c2cc(-c3ccco3)nc3ccccc23)c1	?	18µM	-	-	-
CC(C)CNC(=O)c1ccc(NC(=O)c2ccccc2[N+](=O)[O-])cc1	-	-	-	-	-
NC(=NCCCCCCN=C(N)/N=C(\N)Nc1ccc(Cl)cc1)/N=C(\N)Nc1ccc(Cl)cc1	16µM!	13µM!	-100!	18µM!	15µM!
Cc1nn2c(NCc3cccnc3)c3c(nc2c1-c1ccccc1)CCC3	?	?	-76	?	-
SMILES	DT40 TDP1 CPT	DT40 TDP1 no CPT	IL-1B inflam inh	HT1080 IDH1KD tx	HT1080-NT tox
COc1ccc(-c2c(-c3ccsc3)oc3ccc(N4CCOCC4)cc23)cn1	?	16.4µM	-	-	-
Cc1ccc2cc(CNC(C)c3cccc4ccccc34)c(N3CCC(O)CC3)nc2c1 (centres undefined)	-[9.04 µM]	-	.	.	.
O=C1CN(C(=O)CSc2nc(-c3ccccc3)cs2)c2ccccc2N1	-	?	-	-	-
N=c1n(CCN2CCCCC2)c2ccccc2n1CC(=O)c1cccs1	18µM	21µM	-76	?	?
CCOC(=O)N1CCN(C(=O)c2ccc(Cl)c(S(=O)(=O)Nc3ccccc3)c2)CC1	-	-	-	-	-
Cc1cc(C(=O)Nn2c(-c3ccncc3)nc3ccccc3c2=O)ccc1[N+](=O)[O-]	-	-	-	-	-
Cc1cccc(CCNC(=O)C2CCCN(c3ncnc4c3nc3n4CCCCC3)C2)c1 (centres undefined)	-	?	-	-	-
O=C(CSc1nc2c(c(=O)[nH]1)CCC2)Nc1cc(C(F)(F)F)ccc1Cl	-	-	.	.	.
Nn1c(SCC(=O)N2CCCc3ccccc32)nncc1=O	-	-	-	-	-
COC(=O)c1c(NC(=O)CCNCc2ccco2)sc2c1CCC2	23.1µM	?	-50.8	?	?
COc1ccc(CCNC(=O)c2ccc(Cn3c(SCC(=O)NCCC(C)C)nc4cc5c(cc4c3=O)OCO5)cc2)cc1OC	-	-	.	.	.
CCC(=O)N1CCCC1(C)C(=O)Nc1cccc(Oc2ccccc2)c1 (centres undefined)	-	-	-	?	-
Cc1ccc([C@@H]2[C@@H]3C(=O)N(C)C(=O)[C@@H]3[C@@H]3C(=O)Nc4ccccc4C(=O)N23)cc1	-	-	-	-	-
COc1ccccc1NS(=O)(=O)c1cc(NC(=O)c2ccc(NC(C)=O)cc2)ccc1N1CCOCC1	2.3µM	5.8µM	-	-	-
O=C(Cn1ncc(Cl)c(Cl)c1=O)N1CCOCC1	?	13µM	-99	13µM	12µM
COc1ccccc1C1CN(Cc2ccc(Sc3nncn3C)o2)Cc2ccccc2O1 (centres undefined)	-[9.04 µM]	16µM	.	.	.
COc1ncc2nc(-c3ccc(F)cc3)c(=O)n(-c3ccccc3)c2n1	-	-	.	.	.
Cc1nc([N+](=O)[O-])c(Sc2nc3ccc([N+](=O)[O-])cc3[nH]2)n1Cc1ccccc1	9.2µM	8.2µM	-76.0	-	-
COc1cc(NS(=O)(=O)c2ccc(NC(=O)c3cccc(F)c3)cc2)nc(OC)n1	-	-	.	.	.
O=S(=O)(Nc1nccs1)c1cnc(Cl)c(Br)c1	?	?	-	-	-
CCOC(=O)N1CCN(CC(=O)Nc2ccc([N+](=O)[O-])cc2C(=O)Nc2ccccc2F)CC1	20.6µM	9.2µM	-	-	?
CC(/C=C/c1ccccc1)=N/NC(=O)c1cccc(Br)c1	?	23.1µM	-	?	-
NC(=O)c1ccc(NC(=O)CS(=O)(=O)c2cn(CC(=O)N3CCCCC3)c3ccccc23)cc1	-	-	-	-	-
CCCc1nc2ccc(NC(=O)c3cccs3)cc2c(=O)n1Cc1ccccc1Cl	?	16µM	-	-	-
COc1ccccc1C(=O)OCc1ccc2sc(C)nc2c1	-	?	-	-	-
Cc1nn(-c2ccccc2)c(C)c1/C=N/NC(=O)CSc1nnc(-c2ccccc2)n1-c1ccc(Cl)cc1	?	26µM	?	-	-
Cc1nc(-c2ccccc2)cc(N2CCCC2)n1	-	-	-	-	-

From PubChem BioAssay
